Test results from PubChem BioAssay.
The source made the active and inactive calls. How the calls were made is not given here.

What was measured:
[1] = test system: Botulinum neurotoxin type F light chain protease (Clostridium botulinum); experiment: Botulinum neurotoxin type F light chain protease inhibition, multiplex microsphere flow cytometry, validation set (AID 588459); conditions: multiplex microsphere protease substrate cleavage assay, at 10 µM, active compounds read high
[2] = target: Botulinum neurotoxin type A (Clostridium botulinum) (UniProt P0DPI0); experiment: BoNT/A light chain protease inhibitors, biochemical, multiplex microsphere flow cytometry, validation set (AID 588460); conditions: at 10 µM, active compounds read high
Botulinum neurotoxin type A (Clostridium botulinum), sequence (P0DPI0 whole entry, looked up): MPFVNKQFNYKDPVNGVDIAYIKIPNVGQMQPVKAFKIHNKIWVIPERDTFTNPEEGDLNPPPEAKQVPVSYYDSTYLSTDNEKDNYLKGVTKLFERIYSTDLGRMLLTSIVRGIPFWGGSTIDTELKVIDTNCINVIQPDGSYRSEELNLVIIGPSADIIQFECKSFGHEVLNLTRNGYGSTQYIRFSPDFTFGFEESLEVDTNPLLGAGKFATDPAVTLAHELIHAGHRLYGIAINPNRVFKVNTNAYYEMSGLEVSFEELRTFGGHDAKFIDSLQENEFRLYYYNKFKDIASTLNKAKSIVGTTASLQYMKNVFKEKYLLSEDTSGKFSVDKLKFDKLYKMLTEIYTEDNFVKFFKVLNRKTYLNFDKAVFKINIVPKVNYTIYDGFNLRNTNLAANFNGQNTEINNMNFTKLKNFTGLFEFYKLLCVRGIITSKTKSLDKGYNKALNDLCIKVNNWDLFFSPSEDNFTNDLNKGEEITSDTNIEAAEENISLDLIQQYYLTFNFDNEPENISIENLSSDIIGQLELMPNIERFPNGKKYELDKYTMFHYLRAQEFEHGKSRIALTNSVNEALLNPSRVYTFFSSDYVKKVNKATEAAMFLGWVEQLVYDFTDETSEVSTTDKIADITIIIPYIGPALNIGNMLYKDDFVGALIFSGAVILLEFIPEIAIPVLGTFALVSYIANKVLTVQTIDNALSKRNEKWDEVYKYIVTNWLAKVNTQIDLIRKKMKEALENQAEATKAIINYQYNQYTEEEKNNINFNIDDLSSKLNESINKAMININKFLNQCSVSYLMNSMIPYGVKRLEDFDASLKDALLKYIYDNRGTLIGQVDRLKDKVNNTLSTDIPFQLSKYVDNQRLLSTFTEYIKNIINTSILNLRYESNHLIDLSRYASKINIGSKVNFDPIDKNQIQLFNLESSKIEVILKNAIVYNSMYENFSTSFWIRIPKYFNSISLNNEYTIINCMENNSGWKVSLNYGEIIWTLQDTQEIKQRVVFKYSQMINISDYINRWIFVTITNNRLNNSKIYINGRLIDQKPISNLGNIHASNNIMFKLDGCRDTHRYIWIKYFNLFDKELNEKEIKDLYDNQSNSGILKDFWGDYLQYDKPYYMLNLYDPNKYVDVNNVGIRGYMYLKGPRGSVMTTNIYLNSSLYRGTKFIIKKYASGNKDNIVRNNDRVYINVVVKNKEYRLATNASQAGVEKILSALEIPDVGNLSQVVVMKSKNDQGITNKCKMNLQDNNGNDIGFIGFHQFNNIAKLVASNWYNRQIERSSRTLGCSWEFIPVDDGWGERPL

[3] = target: Lethal factor (Bacillus anthracis) (UniProt P15917); experiment: Lethal factor protease inhibitors, Bacillus anthracis, multiplex microsphere cleavage assay, validation set (AID 588461); conditions: flow cytometry, at 10 µM, active compounds read high
Lethal factor (Bacillus anthracis), sequence (P15917 whole entry, looked up): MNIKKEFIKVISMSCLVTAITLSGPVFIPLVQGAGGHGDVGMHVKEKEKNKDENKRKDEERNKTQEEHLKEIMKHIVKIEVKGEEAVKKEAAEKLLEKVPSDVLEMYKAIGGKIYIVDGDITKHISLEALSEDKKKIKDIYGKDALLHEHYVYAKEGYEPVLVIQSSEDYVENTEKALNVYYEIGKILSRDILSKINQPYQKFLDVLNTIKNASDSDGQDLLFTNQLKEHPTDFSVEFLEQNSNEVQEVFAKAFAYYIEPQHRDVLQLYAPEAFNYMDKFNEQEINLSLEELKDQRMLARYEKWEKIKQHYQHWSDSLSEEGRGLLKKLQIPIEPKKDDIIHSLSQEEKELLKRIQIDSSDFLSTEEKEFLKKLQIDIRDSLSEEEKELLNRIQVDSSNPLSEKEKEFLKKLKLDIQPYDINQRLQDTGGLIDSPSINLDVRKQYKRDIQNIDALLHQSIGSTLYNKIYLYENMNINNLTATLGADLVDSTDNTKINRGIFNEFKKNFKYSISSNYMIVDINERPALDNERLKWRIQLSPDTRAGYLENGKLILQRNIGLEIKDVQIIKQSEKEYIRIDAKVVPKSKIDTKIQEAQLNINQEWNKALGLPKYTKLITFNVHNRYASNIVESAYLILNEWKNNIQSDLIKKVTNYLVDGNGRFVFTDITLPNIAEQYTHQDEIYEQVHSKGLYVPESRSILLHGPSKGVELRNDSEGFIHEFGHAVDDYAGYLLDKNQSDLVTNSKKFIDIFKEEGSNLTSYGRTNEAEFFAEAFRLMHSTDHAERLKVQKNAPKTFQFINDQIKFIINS

Measured: inhibition

c1ccc2c3c(c(CN4CCCCC4)cc2c1)COC3
inactive: [1] 5.7% | [2] -1% | [3] 0.6%

COc1cc(C2CC(=O)NC3=C2C(=O)CC(C)(C)C3)ccc1O (configuration not stated)
inactive: [1] -1.7% | [2] 0.3% | [3] 0%

CCC(=O)c1ccc(OCc2ccc(C(=O)OC)cc2)cc1
inactive: [1] -1.6% | [2] 0.7% | [3] -3.4%

OCC1CCN(Cc2cn(Cc3ccccc3)nc2-c2cc3ccccc3o2)CC1
inactive: [1] -0.4% | [2] -0.7% | [3] -0.9%

CC(=O)NCCCC(=O)NC(CCC(=O)OCc1ccccc1)C(=O)OCc1ccccc1 (configuration not stated)
inactive: [1] -1% | [2] -1.4% | [3] -8.6%

CC(COc1ccccc1)NC(C)C(O)c1ccc(O)cc1 (configuration not stated)
inactive: [1] -1.7% | [2] 0.2% | [3] 0.2%

CCCC(=O)O[C@]1(C(=O)CCl)[C@@H](C)C[C@H]2[C@@H]3CCC4=CC(=O)C=C[C@]4(C)[C@@]3(F)C(=O)C[C@@]21C
inactive: [1] 0.9% | [2] -0.6% | [3] 1%

O=C(CN1CC[n+]2c(-c3cccs3)csc21)c1ccc(Br)cc1
inactive: [1] 0.8% | [2] -0.2% | [3] -1.6%

C=CCN1C(=O)c2oc3ccccc3c(=O)c2C1c1ccc(O)c(OC)c1 (configuration not stated)
inactive: [1] -1.5% | [2] -0.6% | [3] 1.1%

O=Cc1ccccc1Oc1ccccc1
inactive: [1] 0.2% | [2] -2.2% | [3] -0.3%

CN(C)CC/C=C1\c2ccccc2Sc2ccc(Cl)cc21
inactive: [1] -9.1% | [2] -1.1% | [3] 2.3%

CCCCCCCCCC(=O)OCC(O)CO (configuration not stated)
inactive: [1] -3.5% | [2] -2% | [3] -4.5%

O=C(O)[C@@H](O)c1ccccc1
inactive: [1] -0.3% | [2] 0% | [3] -3.5%

CC(=O)Nc1ccccc1C(=O)C(=O)Nc1ccccc1
inactive: [1] 2.1% | [2] 0.9% | [3] -1.5%

CCCN1C[C@H](CSC)C[C@@H]2c3cccc4[nH]cc(c34)C[C@H]21
inactive: [1] -8.5% | [2] -1.6% | [3] -33.7%

CCCCNc1cc(C(=O)O)cc(S(N)(=O)=O)c1Oc1ccccc1
inactive: [1] 2.6% | [2] 1.7% | [3] -3.2%

Cn1c(=S)n(C)c2ccccc21
inactive: [1] 4% | [2] 0.1% | [3] 2.8%

COc1ccc(CCN(C)Cc2nc(Cc3ccc(OC)c(OC)c3)no2)cc1OC
inactive: [1] 1% | [2] -1% | [3] 6.9%

Cc1cccc2c1CC(C)(C)N/C2=C\C(N)=O
inactive: [1] 1% | [2] 1% | [3] -3.4%

CCc1ccc(/C=C2\SC(=S)N(CCC(=O)N3CCN(C)CC3)C2=O)cc1
inactive: [1] 4.9% | [2] 2.1% | [3] 4.9%

CC(O)Cn1cnc2c1c(=O)n(C)c(=O)n2C (configuration not stated)
inactive: [1] -1.4% | [2] -0.5% | [3] -3.2%

CC#C[C@]1(O)CC[C@H]2[C@@H]3CCC4=CC(=O)CCC4=C3[C@@H](c3ccc(N(C)C)cc3)C[C@@]21C
inactive: [1] -3.9% | [2] -2% | [3] -7.2%

COc1ccccc1Oc1c(C)oc2c(CN3CCN(CCO)CC3)c(O)ccc2c1=O
inactive: [1] -2.3% | [2] -1.2% | [3] 1.4%

COc1ccc(Cc2noc(CN(C)CC3(N4CCOCC4)CCCCC3)n2)cc1OC
inactive: [1] 7.7% | [2] 4.3% | [3] -0.4%

Cc1ccc(-c2nn(-c3cccc(F)c3)cc2CN2CCN(c3ccccn3)CC2)o1
inactive: [1] -0.1% | [2] -0.9% | [3] -6.4%

CCCCC(=O)O[C@H]1CC[C@H]2[C@@H]3CCc4cc(O)ccc4[C@H]3CC[C@]12C
inactive: [1] 0.5% | [2] 0.1% | [3] -1.7%

CCN(CC)CCNC(=O)c1cc(S(C)(=O)=O)ccc1OC
inactive: [1] 2.7% | [2] 1.8% | [3] 4.7%

O=C1C(O)CC2c3ccccc3CC3(CCCC3)N12 (configuration not stated)
inactive: [1] 2% | [2] -1.5% | [3] -6%

COc1ccc2c(c1OC)C(=O)NC(C)=C(C(=O)OC(C)(C)C)C2O (configuration not stated)
inactive: [1] 4.3% | [2] -0.4% | [3] -5.3%
